Measured values reported in PubChem BioAssay (NCI).
The panel holds about 83,000 compounds, 20% with a hit somewhere; the sample as a whole holds those more often.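 Cells were grown in 96-well plates and exposed to the test compound at a single concentration for 48 hours; results are reported as percent growth, with values below 10 considered active.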 Unmarked numbers belong to inactive results. Active and inactive are the calls of the source.

Columns and labels:
Assay in all cases: NCI-60 one-dose screen, 48 h (100 = growth as untreated, 0 = no growth, -100 = all killed)
Conditions in all cases: 10 µM unless noted
[1] = tested on: BT-549 breast
[2] = tested on: MDA-MB-435 melanoma
[3] = tested on: SW-620 colon
[4] = tested on: MCF7 breast
[5] = tested on: HCT-116 colon
[6] = tested on: HCC-2998 colon
[7] = tested on: KM12 colon

Compound | growth [1] | growth [2] | growth [3] | growth [4] | growth [5] | growth [6] | growth [7]
O=C1/C(=C/c2ccc([N+](=O)[O-])s2)Oc2ccc(Br)cc21 | -46.2% (active) | -69.5% (active) | -63.5% (active) | -25.2% (active) | -71.5% (active) | -79.9% (active) | -51.3% (active)
Cc1cc(C)c2c(c1)N1OC(C2)C[C@H]1/C=C/c1ccccc1 (stereo partly specified) | 105% | 87.2% | 108% | 88% | 84.6% | 98.2% | 107%
COc1ccc(C(=O)C(C)Br)cc1OC (stereo unspecified) | 94.3% | 87.4% | 40.8% | 84.4% | 52.2% | 101% | 93.3%
Cc1cc2cn3c4cccnc4[nH]c(=O)c3c2cc1C | 73.2% | -20.7% (active) | -29.5% (active) | -36.9% (active) | -85.3% (active) | 60% | 13.1%
CCCCC(C#N)C(N)=O (stereo unspecified) | 114% | 114% | 111% | 97.7% | 98.4% | 104% | 119%
CN(CC(=O)Nc1nc2ccccc2[nH]1)S(=O)(=O)c1ccc(Cl)cc1 | 99.2% | 91.2% | 67.5% | 40.9% | 72.8% | 91.3% | 105%
CCCCCCC/C(=N\N=C(N)N)c1ccc(O)cc1 | 46.9% | 41.6% | 49% | -21.8% (active) | 18.3% | -77% (active) | 48.8%
N#Cc1cnc2cc(OC[C@H](O)CO)c(NC(=O)CC3CSSC3)cc2c1Nc1ccc(OCc2cccc(F)c2)c(Cl)c1 | -62.2% (active) | -82.7% (active) | -70.8% (active) | -69.2% (active) | -42.8% (active) | -81.9% (active) | -81.8% (active)
CC(CCC(=O)O)(NC(=O)c1ccc([N+](=O)[O-])cc1)C(=O)O (stereo unspecified) | 114% | 105% | 103% | 107% | 98.9% | 90.4% | 99.3%
CCC(CC)NCCCCCNc1cc(OC)cc2cccnc12 | 88% | 107% | 95.4% | 58.4% | 90.5% | 117% | 98.6%
Nc1ncc(-c2cnn(C3CCNCC3)c2)cc1-c1nc2cc(Cl)ccc2o1 | 61.3% | -100% (active) | -100% (active) | -93.3% (active) | -100% (active) | -100% (active) | -100% (active)
Oc1ccc(-c2nn(-c3ccccc3)cc2-c2nc3ccccc3s2)cc1 | 103% | 102% | 99.6% | 50.4% | 88.8% | 102% | 82.8%
CC(C)COCC(CN(Cc1ccccc1)c1ccccc1)N1CCCC1 (stereo unspecified) | 62.2% | 72.4% | 70.1% | 45.8% | 36.7% | 44.8% | 56.2%
CC1=C(C(=O)Nc2ccccc2)C(c2ccc3c(c2)OCCO3)NC(=O)N1 (stereo unspecified) | 95.9% | 102% | 105% | 94.7% | 97.6% | 103% | 100%
Cc1nnc(Nc2ccc(NC(=O)Nc3ccc(Cl)cc3)cc2)c2ccccc12 | 11.4% | -40% (active) | 20.3% | 24.9% | 7.67% (active) | 40.5% | 14.1%
O=C1CC(=O)N(c2ccccc2)O1 | 101% | 104% | 101% | 115% | 101% | 105% | 109%
CC1CC(C)/C(=N/NC(N)=O)C(C(O)CC2CCC(=O)NC2=O)C1 (stereo unspecified) | 53.1% | 34.3% | 34.3% | 36.7% | 24% | 58.8% | 32.3%
COc1cc(/C=C/C(=O)Nc2cccnc2Nc2cc(OC)c(OC)c(OC)c2)cc(OC)c1OC | 96.7% | 96.6% | 99.1% | 87.9% | 88.6% | 97% | 103%
CC(=O)Oc1ccc(C23c4ccccc4C2(OC(C)=O)c2cc(OC(C)=O)ccc23)cc1 (stereo unspecified) | 106% | 97.9% | 80.3% | 49.5% | 61.6% | 59.2% | 46.2%
Oc1ccccc1/C=N\Nc1ccccc1 | 65.1% | 28.6% | 34.5% | 61.1% | 68.6% | 79.6% | 19.8%
Clc1cc(Cl)c(OCC#CI)cc1Cl | 135% | 55.5% | -65.9% (active) | 9.27% (active) | -71.6% (active) | 109% | 82.1%
Clc1ccc(-c2nc(-c3cccs3)no2)c(Cl)c1 | 83% | 111% | 88.1% | 29.2% | 94.6% | 68% | 99.3%
CCC(C)CC(CC)NCCN1CCN(C(CC)CC(C)CC)C1=S (stereo unspecified) | 78.6% | 26.8% | 29.1% | -60.9% (active) | 16.4% | -45.6% (active) | 24.4%
COc1ccc2c(c1)C(=O)c1c-2c(OCCCN(C)C)nc2cc(Br)ccc12 | 89.7% | 90.2% | 35.7% | 18.5% | 56.8% | 69.6% | 69.7%

Compound | growth [1] | growth [2] | growth [3] | growth [4] | growth [5] | growth [6] | growth [7]
COc1cc(C2CC(=O)Nc3c2cc(Br)c2ccccc32)cc(Br)c1OC (stereo unspecified) | 60.7% | -29.6% (active) | 17.6% | 17.3% | -5.31% (active) | 90.9% | 6.63% (active)
Cc1cc(C(=O)O)c(C)cc1C(=O)O | 103% | 113% | 114% | 96% | 105% | 95.1% | 113%
CC(C)[C@H]1CC[C@H]2[C@@H](CC[C@H]3[C@](C)(CN)CCC[C@]23C)C1 | 99.4% | 1.77% (active) | -12.2% (active) | -55.8% (active) | 5.32% (active) | 29.3% | 36.7%
O=C1CCCN1C1CCN(Cc2cc3ccccc3[nH]c2=O)c2ccccc21 (stereo unspecified) | 98.2% | 93.5% | 96.3% | 92.8% | 82.6% | 96.4% | 98.1%
CCOC(=O)c1c(C)nc(C)c(C(=O)OCC)c1-c1cccnc1 | 106% | 111% | 112% | 109% | 90% | 104% | 110%
Cc1c(C(N)=O)sc2c1C(=O)N(Cc1ccccc1)C1=NN=C(c3ccc(Cl)cc3)CN12 | 58.2% | 66.3% | 57.5% | 37.8% | 18.8% | 40.9% | 42.6%
O=C(Nc1ccc(Cl)cc1)Nc1ccc(Oc2nncc3ccccc23)cc1 | -10.3% (active) | -33.3% (active) | -30.1% (active) | 14.3% | -56.9% (active) | -42.2% (active) | -32.3% (active)
CC1=CC(=O)C(C(C)=Nc2ccccc2Cl)C(=O)O1 (stereo unspecified) | 121% | 111% | 91.6% | 118% | 100% | 119% | 108%
Clc1nc(Cl)c2ncn(-c3ccccc3)c2n1 | 86.2% | 64.5% | 36.5% | 54.8% | 32.1% | 100% | 79.5%
C=C(C[C@@](O)(C(=O)Oc1ccccc1)C(=O)C1CCCCC1)c1ccccc1 | 105% | 102% | 107% | 100% | 92.7% | 105% | 105%
O=C(C=C=Nc1ccccc1)C(=O)N=C=Cc1ccccc1 | -7.61% (active) | 50.7% | -26.3% (active) | 25.9% | -36.3% (active) | 74.1% | 81.5%
O=C(CCc1nnc2sc(Cc3ccccc3Cl)nn12)c1nc2ccccc2[nH]1 | 96.7% | 101% | 98.8% | 71.6% | 85.1% | 102% | 95.8%
O=[P@@]1(c2ccccc2)O[C@H](COCc2ccccc2)[C@@H](OCc2ccccc2)[C@H](OCc2ccccc2)[C@H]1NCc1ccccc1 | 4.37% (active) | 9.72% (active) | 21.6% | 9.59% (active) | 8.21% (active) | 38.8% | 15.3%
Cc1ccc(C(=O)Nc2ccc(Cl)cc2C(=O)NCc2ccccc2)cc1 | 103% | 2.07% (active) | 58.9% | 53.9% | 89.9% | 86.9% | 60.5%
CCOc1cc(C(C)(C)C)ccc1C1=N[C@H](c2ccc(Cl)cc2)[C@H](c2ccc(Cl)cc2)N1C(=O)N1CCN(CC#Cc2cccc3c2CN([C@@H]2CCC(=O)NC2=O)C3=O)CC1 | 22.9% | 33.6% | 26.9% | 8.49% (active) | 17.8% | 25.3% | 26.3%
C[C@]12CC[C@@H]3c4ccc(O)c([N+](=O)[O-])c4CC[C@H]3[C@@H]1CC[C@@H]2NS(=O)(=O)c1cccc(Br)c1 | 29.3% | 10.7% | 44.5% | 14.6% | 21.8% | 51.2% | 17.4%
COc1cc(-c2cc(C(=O)Nc3nc4ccccc4s3)nc3cc(-c4ccccc4)nn23)cc(OC)c1OC | 59.6% | 31% | 55.7% | 72.9% | 57.8% | 85.6% | 45.3%
CC/C(=C\c1ccc(N(C)C)cc1)c1nc2ccccc2c(=O)[nH]1 | 60.3% | 108% | 120% | 98.2% | 108% | 93% | 119%
C[n+]1ccc(C#N)c2ccccc21 | 102% | 95.8% | 90.6% | 87.5% | 80% | 114% | 100%
O=C1c2ccccc2-c2c1nc1ccccc1[n+]2[O-] | 98.2% | 110% | 97.5% | 95.8% | 98.5% | 104% | 101%
CC(C)[C@]12O[C@H]1[C@@H]1O[C@]13[C@]1(O[C@H]1C[C@H]1C4=C(CC[C@@]13C)C(=O)OC4)[C@@H]2OC(=O)CN(C)C | -18.2% (active) | -76.4% (active) | 0.523% (active) | 18.1% | 4.59% (active) | -37.2% (active) | 2.83% (active)
Cc1cccc(Cl)c1NC(=O)c1ccc2nc(NC(=O)NC3CC(C)(C)NC(C)(C)C3)sc2c1 | 95% | 90% | 110% | 86.5% | 89.1% | 96.5% | 110%
NNC(=O)NO | 99% | 108% | 103% | 94% | 101% | 99.9% | 98.2%
Nc1ccc(S(=O)(=O)Nc2ncccn2)cc1 | 119% | 108% | 105% | 101% | 113% | 104% | 108%
